Test results published in PubChem BioAssay (NCATS).
Unmarked numbers belong to inactive results. Records with an inconclusive call do not appear. Entries that show only a call come without a potency. Calls of active or inactive are those of the source. Unless noted, the call rests on the fitted dose curve; in most records, active means well fitted curve in the direction sought with a large enough effect; inconclusive means small, poorly fitted or top-dose-only effect, or another doubt; inactive means no such curve, though single readings can be large; an effect the other way counts as inactive or inconclusive.

Assays:
[1] = Cytometric Cell-Based qHTS for Inhibitors of the mTORC1 Signaling Pathway in MEF (Tsc2-/-, p53-/-) Cells (AID 2660);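 further: Tsc2 and p53 null MEFs carrying empty vector with compound for 24 h; percent of cells above a phospho-rpS6 to PI ratio cutoff in each well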
In short: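 Readout: Alexa-488 phospho-rpS6 (Ser235/236) intensity divided by PI intensity, thresholded against 7.5 nM rapamycin wells and reported as % positive cells. PI cell count served as the viability measure. Compound exposure was 24 hrs at 37 degree Celsius.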

[2] = High Content Imaging Cell-Based qHTS for Inhibitors of the mTORC1 Signaling Pathway in MEF (Tsc2-/-, p53-/-) Cells (AID 2666); settings: at 38.3 µM (top of the series);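 further: percent of cells scored positive for phospho-rpS6 Ser235/236 immunostaining by imaging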
In short: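 Cells were plated, dosed with compound after 24 hrs, and incubated another 24 hrs at 37 degree Celsius. Fixed cells were immunostained for phospho-rpS6 Ser235/236 and counterstained, and the normalized signal was scored as % active cells against rapamycin and DMSO controls.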

[3] = High Content Imaging Cell-Based qHTS for Inhibitors of the mTORC1 Signaling Pathway in MEF Cells (AID 2667); further: potency means the concentration at half of the fitted maximal effect
In short: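 Immunofluorescence for rpS6 phosphorylation in MEFs of Tsc2-/-, p53-/- background rescued with WT Tsc2. Compound exposure lasted 24 hrs. Inhibition was scored against rapamycin-treated control wells.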

[4] = target: Ubiquitin carboxyl-terminal hydrolase 2 (Homo sapiens) (UniProt O75604); assay: qHTS Validation Assay for Inhibitors of Ubiquitin-specific Protease USP2a Using CHOP2 as the Reporter (AID 463106)
Sequence of Ubiquitin carboxyl-terminal hydrolase 2 (Homo sapiens) (O75604 whole entry, looked up): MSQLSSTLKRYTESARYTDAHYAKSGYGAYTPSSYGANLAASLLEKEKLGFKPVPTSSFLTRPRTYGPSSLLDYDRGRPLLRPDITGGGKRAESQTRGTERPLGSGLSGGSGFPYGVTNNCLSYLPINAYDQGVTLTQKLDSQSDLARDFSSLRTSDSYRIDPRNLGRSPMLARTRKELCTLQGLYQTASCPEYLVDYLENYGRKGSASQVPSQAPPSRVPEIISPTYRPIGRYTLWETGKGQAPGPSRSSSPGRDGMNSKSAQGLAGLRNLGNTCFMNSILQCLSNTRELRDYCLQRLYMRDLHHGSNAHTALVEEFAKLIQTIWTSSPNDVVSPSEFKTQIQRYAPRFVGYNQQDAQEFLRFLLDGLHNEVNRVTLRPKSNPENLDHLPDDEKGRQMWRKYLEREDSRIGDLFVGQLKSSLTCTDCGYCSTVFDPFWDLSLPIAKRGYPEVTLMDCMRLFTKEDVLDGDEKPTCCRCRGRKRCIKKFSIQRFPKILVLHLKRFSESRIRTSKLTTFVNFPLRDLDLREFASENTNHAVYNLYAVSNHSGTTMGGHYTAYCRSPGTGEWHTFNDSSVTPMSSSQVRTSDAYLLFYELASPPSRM
In short: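 10nM USP2 core + cpd, 30min RT; add 25nM Ub-CHOP2/25nM substrate; 60min RT; FI 485/531nm. Buffer Tris pH 8.0, CaCl2, BME, CHAPS. Norm. to NEM = 100% inhibition; time-zero read flags fluorescent artifacts.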

[5] = target: DNA polymerase III PolC-type (Bacillus subtilis (strain 168)) (UniProt P13267); assay: qHTS Validation Assay for the Inhibitors of DNA Replication in Gram-Positive Bacteria (AID 485295);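 further: reconstituted holoenzyme with PolC plus beta clamp SSB and primase; PicoGreen fluorescence of double-stranded DNA made on primed circular M13 template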
In short: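 Inhibition of DNA synthesis by the reconstituted PolC holoenzyme, monitored through PicoGreen staining of dsDNA formed from ssM13Gori, dNTPs and NTPs, with compound preincubation and room-temperature reaction.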

[6] = target: Tumor susceptibility gene 101 protein (Homo sapiens) (UniProt Q99816); assay: qHTS Validation Assay for Iinhibitors of HIV-1 Budding by Blocking the Interaction of PTAP/TSG101 (AID 485342; calls by dose curve)
In short: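 Compound wells held the Tsg101 binding domain (10 uM) and a FITC-conjugated PTAP peptide (50 nM) in buffer at pH 7.5 containing 0.15 M NaCl and 0.01% Tween 20; polarization was recorded after 20 min, r.t.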

[7] = target: Beta-2 adrenergic receptor (Homo sapiens) (UniProt P07550); assay: qHTS validation assay of beta-arrestin-biased ligands of beta2-adrenergic receptor (AID 485366)
Sequence of Beta-2 adrenergic receptor (Homo sapiens) (P07550 whole entry, looked up): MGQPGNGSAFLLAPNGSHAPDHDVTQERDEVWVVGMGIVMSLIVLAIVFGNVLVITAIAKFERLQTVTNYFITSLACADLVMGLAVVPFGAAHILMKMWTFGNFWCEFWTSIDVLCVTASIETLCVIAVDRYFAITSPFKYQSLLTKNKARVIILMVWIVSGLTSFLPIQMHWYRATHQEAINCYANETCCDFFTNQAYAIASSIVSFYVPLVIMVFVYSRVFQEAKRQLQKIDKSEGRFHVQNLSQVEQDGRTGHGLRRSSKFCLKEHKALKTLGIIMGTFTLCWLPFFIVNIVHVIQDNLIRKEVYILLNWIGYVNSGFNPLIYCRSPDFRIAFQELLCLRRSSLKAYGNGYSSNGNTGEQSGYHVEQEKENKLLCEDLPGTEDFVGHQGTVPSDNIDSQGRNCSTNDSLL
In short: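 Tango cells (recombinant beta2-AR with recombinant beta-arrestin; recruitment releases tTA driving luciferase) were treated with compounds titrated up to 46 microM for 18 hr at 37 degrees C. Luminescence gave %Activity, and concentration-response curves were curve-classified.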

[8] = target: Thioredoxin reductase 1, cytoplasmic (Rattus norvegicus) (UniProt O89049); assay: qHTS Assay for Substrates of Mammalian Selenoprotein Thioredoxin Reductase 1 (TrxR1) (AID 488772);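 further: NADPH fluorescence in the first read after selenite addition and not the 8 min delta; a drop in NADPH fluorescence below the no-compound background marks a TrxR1 substrate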
Sequence of Thioredoxin reductase 1, cytoplasmic (Rattus norvegicus) (O89049 whole entry, looked up): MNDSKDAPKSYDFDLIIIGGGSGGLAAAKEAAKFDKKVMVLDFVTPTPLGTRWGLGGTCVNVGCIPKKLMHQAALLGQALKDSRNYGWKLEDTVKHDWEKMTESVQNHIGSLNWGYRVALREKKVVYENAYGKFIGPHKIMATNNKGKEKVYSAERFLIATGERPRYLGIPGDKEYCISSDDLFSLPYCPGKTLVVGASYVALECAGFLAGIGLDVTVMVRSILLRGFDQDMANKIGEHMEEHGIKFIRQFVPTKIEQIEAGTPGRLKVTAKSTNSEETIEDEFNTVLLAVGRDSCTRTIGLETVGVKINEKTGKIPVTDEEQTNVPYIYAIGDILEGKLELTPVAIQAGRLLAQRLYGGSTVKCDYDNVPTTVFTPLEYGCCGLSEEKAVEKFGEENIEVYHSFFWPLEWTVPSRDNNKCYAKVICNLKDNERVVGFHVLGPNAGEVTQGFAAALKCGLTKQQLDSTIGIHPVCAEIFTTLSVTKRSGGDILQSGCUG
In short: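 Quantitative HTS in Tris-HCl buffer at pH 7.5 with EDTA and Tween-20, using rat TrxR1, 400 uM NADPH and 400 uM selenite (final). A fall in initial NADPH fluorescence relative to background marked substrate behaviour.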

[9] = target: Thioredoxin reductase 1, cytoplasmic (Rattus norvegicus) (UniProt O89049); assay: qHTS Assay for Inhibitors of Mammalian Selenoprotein Thioredoxin Reductase 1 (TrxR1) (AID 488773); settings: Potency: inhibition;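 further: drop in NADPH fluorescence over an 8 min run after selenite addition; nearly all actives have a fitted effect of over 40% in size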
In short: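 Steps: enzyme (90 nM) plus NADPH (400 uM final), 5 min at ~22 deg C; compound added, 15 min; selenite (400 uM final) added; fluorescence followed for 8 min. Concentration-response curves derived from the normalized delta values.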

[10] = target: Flap endonuclease 1 (Homo sapiens) (UniProt P39748); assay: qHTS Validation Assay for the Inhibitors of Human Flap endonuclease 1 (FEN1) (AID 488816)
Sequence of Flap endonuclease 1 (Homo sapiens) (P39748 whole entry, looked up): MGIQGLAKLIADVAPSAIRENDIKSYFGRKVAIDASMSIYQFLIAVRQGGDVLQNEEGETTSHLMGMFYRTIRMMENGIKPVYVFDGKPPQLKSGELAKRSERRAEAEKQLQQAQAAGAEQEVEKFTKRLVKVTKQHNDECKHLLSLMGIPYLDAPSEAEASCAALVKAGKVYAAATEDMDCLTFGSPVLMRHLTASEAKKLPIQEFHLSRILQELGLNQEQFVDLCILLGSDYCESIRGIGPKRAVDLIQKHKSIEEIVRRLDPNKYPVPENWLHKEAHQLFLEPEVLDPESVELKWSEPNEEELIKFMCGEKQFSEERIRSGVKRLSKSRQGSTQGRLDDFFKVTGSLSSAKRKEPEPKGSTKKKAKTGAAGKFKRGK
In short: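 Readings taken at 0 and 15 min after starting the reaction with 50 nM (final) substrate supplied the signal. Compounds had first sat with 10 nM FEN1 reagent for 15 min at room temperature. Values come from Hill-equation concentration-response fits.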

[11] = target: M-phase phosphoprotein 8 (Homo sapiens) (UniProt Q99549); assay: qHTS Validation Assay for Inhibitors for MPP8 Chromodomain Interactions with Methylated Histone Tails (AID 488949); further: potency means the concentration at half of the fitted maximal effect; nearly all actives have a fitted effect of over 55% in size
In short: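 Chemiluminescent proximity assay: histidine-tag capture via nickel acceptor beads, biotin peptide via streptavidin donor beads. Protein and peptide each at 50 nM, pH 7.4, with 30 min incubations at room temperature for complex formation, compound exposure and bead binding.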

[12] = target: D(1A) dopamine receptor (Homo sapiens) (UniProt P21728); assay: HTS Assay for Allosteric Agonists of the Human D1 Dopamine Receptor: Primary Screen for Agonists (AID 488981)
Sequence of D(1A) dopamine receptor (Homo sapiens) (P21728 whole entry, looked up): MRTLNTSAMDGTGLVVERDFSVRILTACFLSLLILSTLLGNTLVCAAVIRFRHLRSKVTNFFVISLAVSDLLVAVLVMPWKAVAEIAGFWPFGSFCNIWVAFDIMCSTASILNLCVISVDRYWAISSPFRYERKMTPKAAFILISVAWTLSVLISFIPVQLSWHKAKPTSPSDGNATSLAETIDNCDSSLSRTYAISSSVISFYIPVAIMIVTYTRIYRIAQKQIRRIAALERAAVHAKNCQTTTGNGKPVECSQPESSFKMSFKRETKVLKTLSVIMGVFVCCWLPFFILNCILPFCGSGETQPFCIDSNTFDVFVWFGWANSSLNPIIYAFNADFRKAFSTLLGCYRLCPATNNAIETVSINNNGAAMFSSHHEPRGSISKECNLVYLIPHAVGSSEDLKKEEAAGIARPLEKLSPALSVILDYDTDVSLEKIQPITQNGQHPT
In short: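 Calcium flux in an inducible, force-coupled HEK293 Trex D1 line (overnight at 30 C): agonist mode is the 180 s kinetic read after compound; potentiator mode is the following 180 s read after dopamine at EC20.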

[13] = target: D(1A) dopamine receptor (Homo sapiens) (UniProt P21728); assay: HTS Assay for Allosteric Agonists of the Human D1 Dopamine Receptor: Primary Screen for Antagonists (AID 488983);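 further: calcium flux response to an EC80 dopamine challenge measured with no-wash dye; nearly all actives have a fitted effect of over 65% in size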
In short: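 Cells are induced with tetracycline and incubated overnight at 30 C, then loaded with calcium dye for 30 to 90 minutes at room temperature. Compound addition is followed by a 180 s read, then an EC80 dopamine addition and another 180 s read.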

[14] = Validation screen for small molecules that induce genotoxicity in human embryonic kidney (HEK293T) cells expressing luciferase-tagged ELG1 (AID 493106)
In short: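 Luminescence from an ELG1-luciferase fusion serves as the read-out, rising when genetic stress elevates ELG1 protein. HEK293T reporter cells (2,000 per well) received 23 nL compound, incubated 16 hr at 37 °C, then ONE-Glo for 30 min at room temperature.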

[15] = target: ATPase family AAA domain-containing protein 5 (Homo sapiens) (UniProt Q96QE3); assay: Validation screen for small molecules that inhibit ELG1-dependent DNA repair in human embryonic kidney (HEK293T) cells expressing luciferase-tagged ELG1 (AID 493107); further: potency means the concentration at half of the fitted maximal effect; nearly all actives have a fitted effect of over 70% in size
Sequence of ATPase family AAA domain-containing protein 5 (Homo sapiens) (Q96QE3 whole entry, looked up, the tested form may be a part): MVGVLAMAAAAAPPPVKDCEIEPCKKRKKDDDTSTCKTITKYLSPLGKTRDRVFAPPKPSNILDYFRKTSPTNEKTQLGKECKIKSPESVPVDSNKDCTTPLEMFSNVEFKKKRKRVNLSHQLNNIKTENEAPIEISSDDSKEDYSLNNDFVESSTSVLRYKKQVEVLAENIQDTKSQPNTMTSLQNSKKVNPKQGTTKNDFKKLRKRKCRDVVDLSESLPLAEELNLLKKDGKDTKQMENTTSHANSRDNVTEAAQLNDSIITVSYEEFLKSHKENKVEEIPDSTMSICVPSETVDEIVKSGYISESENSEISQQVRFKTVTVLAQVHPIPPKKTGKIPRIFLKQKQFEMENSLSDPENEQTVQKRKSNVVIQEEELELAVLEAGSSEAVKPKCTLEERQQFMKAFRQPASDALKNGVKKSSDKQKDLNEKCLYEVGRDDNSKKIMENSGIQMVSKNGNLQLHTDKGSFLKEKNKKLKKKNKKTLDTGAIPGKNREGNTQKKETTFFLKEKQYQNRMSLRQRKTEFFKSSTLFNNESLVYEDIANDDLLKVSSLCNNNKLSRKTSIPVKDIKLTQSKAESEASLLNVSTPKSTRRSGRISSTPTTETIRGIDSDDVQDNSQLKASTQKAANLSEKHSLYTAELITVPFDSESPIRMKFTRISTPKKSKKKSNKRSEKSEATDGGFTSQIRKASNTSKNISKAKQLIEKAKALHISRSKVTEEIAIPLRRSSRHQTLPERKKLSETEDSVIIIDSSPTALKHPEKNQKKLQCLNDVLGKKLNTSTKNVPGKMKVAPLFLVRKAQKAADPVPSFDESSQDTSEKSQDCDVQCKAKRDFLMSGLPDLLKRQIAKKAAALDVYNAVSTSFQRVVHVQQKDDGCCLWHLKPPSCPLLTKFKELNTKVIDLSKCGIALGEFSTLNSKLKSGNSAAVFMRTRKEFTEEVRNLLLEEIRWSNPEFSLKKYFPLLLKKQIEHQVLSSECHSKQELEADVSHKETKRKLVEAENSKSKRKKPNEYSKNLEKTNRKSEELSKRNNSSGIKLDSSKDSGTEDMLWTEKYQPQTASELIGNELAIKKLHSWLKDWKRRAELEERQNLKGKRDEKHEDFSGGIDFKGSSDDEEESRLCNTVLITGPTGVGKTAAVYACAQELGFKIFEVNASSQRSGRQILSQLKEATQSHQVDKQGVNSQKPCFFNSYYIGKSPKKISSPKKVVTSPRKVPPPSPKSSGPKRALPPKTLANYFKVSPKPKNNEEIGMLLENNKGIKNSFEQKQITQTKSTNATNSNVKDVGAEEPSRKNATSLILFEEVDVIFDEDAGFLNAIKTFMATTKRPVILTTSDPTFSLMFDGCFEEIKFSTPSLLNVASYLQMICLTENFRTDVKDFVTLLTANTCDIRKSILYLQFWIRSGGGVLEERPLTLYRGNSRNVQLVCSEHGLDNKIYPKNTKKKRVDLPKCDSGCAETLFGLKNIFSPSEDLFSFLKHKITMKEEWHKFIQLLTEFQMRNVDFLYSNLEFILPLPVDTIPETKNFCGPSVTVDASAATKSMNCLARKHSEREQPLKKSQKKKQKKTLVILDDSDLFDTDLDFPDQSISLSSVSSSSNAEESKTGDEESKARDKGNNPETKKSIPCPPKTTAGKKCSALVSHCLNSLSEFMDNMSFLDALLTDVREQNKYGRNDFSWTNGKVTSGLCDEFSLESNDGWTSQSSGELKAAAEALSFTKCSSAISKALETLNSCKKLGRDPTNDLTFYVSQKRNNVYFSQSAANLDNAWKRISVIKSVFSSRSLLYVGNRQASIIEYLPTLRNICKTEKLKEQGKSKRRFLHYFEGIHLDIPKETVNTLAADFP
In short: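 Luminescence from ONE-Glo, developed 30 min at room temperature, served as read-out of ELG1-luciferase levels. Beforehand, reporter HEK293T cells received 5-fluorouridine plus test compound for 16 hr at 37 °C.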

[16] = qHTS for Inhibitors of Cell Surface uPA Generation: Validation Assay (AID 493164)
In short: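 RAW 264.7 cells (4000/well) were plated overnight, then exposed for 18 h at 37 C, 5% CO2 to compounds in a 7-point 1:5 titration (2.45 nM–38.3 uM final). Intracellular ATP was read by ATP-Lite luminescence.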

[17] = target: Peptidyl-prolyl cis-trans isomerase NIMA-interacting 1 (Homo sapiens) (UniProt Q13526); assay: qHTS Validation Assay to Find Inhibitors of Pin1 (AID 504536; active means well fitted inhibition curve with a large enough effect in the polarisation, with a control signal flat, not every such curve was filed as active; the % refers to the polarisation)
In short: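 Fluorescence polarization competition: compounds (titration) displace HiFluor-488-labeled Pin1-1b peptide from Pin1 (0.3 uM final) in pH 7.5 HEPES buffer with DTT, 10 min at room temperature; %Activity normalized to no-enzyme wells, curves fitted.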

[18] = target: Ubiquitin carboxyl-terminal hydrolase 1 (Homo sapiens) (UniProt O94782); assay: Inhibitors of USP1/UAF1: Pilot qHTS (AID 504865);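 further: rhodamine fluorescence freed from ubiquitin-rhodamine substrate followed over time; top concentration of the series differs between compounds; nearly all actives have a fitted effect of over 35% in size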
Sequence of Ubiquitin carboxyl-terminal hydrolase 1 (Homo sapiens) (O94782 whole entry, looked up): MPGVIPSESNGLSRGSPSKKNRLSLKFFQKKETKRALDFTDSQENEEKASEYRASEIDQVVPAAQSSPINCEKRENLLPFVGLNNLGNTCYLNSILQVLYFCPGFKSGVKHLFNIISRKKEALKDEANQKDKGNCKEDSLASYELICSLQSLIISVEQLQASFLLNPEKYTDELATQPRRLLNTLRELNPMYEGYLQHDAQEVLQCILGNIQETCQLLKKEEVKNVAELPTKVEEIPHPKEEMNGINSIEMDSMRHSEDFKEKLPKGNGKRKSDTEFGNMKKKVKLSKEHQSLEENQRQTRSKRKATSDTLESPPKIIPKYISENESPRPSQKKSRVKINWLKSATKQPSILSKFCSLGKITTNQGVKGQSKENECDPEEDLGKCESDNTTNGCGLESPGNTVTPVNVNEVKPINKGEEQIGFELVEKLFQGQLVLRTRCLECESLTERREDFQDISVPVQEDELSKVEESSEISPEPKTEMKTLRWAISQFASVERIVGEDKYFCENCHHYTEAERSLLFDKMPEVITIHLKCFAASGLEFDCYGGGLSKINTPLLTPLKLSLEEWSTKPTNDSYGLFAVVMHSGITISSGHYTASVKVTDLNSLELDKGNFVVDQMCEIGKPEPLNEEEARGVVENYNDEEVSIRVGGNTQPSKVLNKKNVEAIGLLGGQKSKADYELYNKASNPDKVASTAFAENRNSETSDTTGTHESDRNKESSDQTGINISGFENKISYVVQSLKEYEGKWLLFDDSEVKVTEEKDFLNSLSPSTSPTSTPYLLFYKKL
In short: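 Enzyme-free wells gave the negative control, while test wells held 1nM USP1/UAF1 preincubated with compound for 15 min at room temperature. Ub-Rho at 150nM final started the reaction, and fluorescence at 480/540 nm was recorded kinetically.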

[19] = qHTS for Inhibitors of ATXN expression: Validation of Cytotoxic Assay (AID 588349); further: potency means the concentration at half of the fitted maximal effect
In short: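 Read-out: ATP-based luminescence (CellTiter Glo) reflecting viability of HEK293 cells after 72 hr incubation at 37 degrees C with a concentration series of each compound.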

[20] = qHTS for Inhibitors of ATXN expression: Validation (AID 588378); further: potency means the concentration at half of the fitted maximal effect; nearly all actives have a fitted effect of over 75% in size
In short: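 After a 2 h attachment and 24 h compound incubation, HEK293-ATXN2-FFLuc wells are read for fluorescence at 405 nm excitation/525 nm emission as a viability measure, then for Bright-Glo luminescence reflecting ATXN2 expression.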

[21] = qHTS of Trypanosoma Brucei Inhibitors: LOPAC Validation (AID 624147)
In short: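 Screened from lowest to highest concentration, compounds were pinned into TbPYK/substrate mixtures, and ADP (130 uM final) was added. Plates sat at room temperature for 45 min prior to Kinase-Glo Plus detection by luminescence.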

[22] = target: Glucagon-like peptide 1 receptor (Homo sapiens) (UniProt P43220); assay: qHTS of GLP-1 Receptor Agonists: LOPAC Validation (AID 624148);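 further: luminescence from a luciferase reporter switched on by cAMP; higher luminescence signal means agonism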
In short: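 Agonism scored as increased luciferase luminescence driven by cAMP in HEK293 clones carrying GLP-1R. Cells settled 12 hours, received compound for 4-6 hr at 37 deg C, 5% CO2, and were read after 12 min detection reagent at RT.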

[23] = qHTS of Nrf2 Activators: LOPAC Validation (AID 624149)
In short: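 Luminescence read-out of ARE-luciferase activation: AREc32_Fluc cells treated with compounds for 24 hr at 37 deg C, then lysed with Steady-Glo for 30 min at room temperature before reading.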

SMILES: O=C1c2ccccc2C(=O)c2c(NCCc3ccc(O)cc3)ccc(NCCc3ccc(O)cc3)c21
- outcome [1]: inactive
- outcome [2]: inactive
- Potency [3]: 4.65 µM (active)
- Potency [4]: inactive
- Potency [5]: inactive
- outcome [6]: inactive
- outcome [7]: inactive
- outcome [8]: inactive
- Potency [9]: inactive
- Potency [10]: inactive
- Potency [11]: 2.12 µM (active)
- outcome [12]: inactive
- outcome [13]: inactive
- Potency [14]: inactive
- Potency [15]: 14.6 µM (active)
- outcome [16]: inactive
- Potency [17]: inactive
- Potency [18]: inactive
- Potency [19]: 8.91 µM (active)
- Potency [20]: 8.91 µM (active)
- outcome [21]: inactive
- outcome [22]: inactive
- outcome [23]: inactive
